Test results taken from PubChem BioAssay (NCATS).
Results filed as inconclusive are left out. The source made the active and inactive calls. Unless noted, calls come from the whole dose curve; as a rule, active = well fitted curve in the direction sought with a large enough effect; inconclusive = small, poorly fitted or top-dose-only effect, or another doubt; inactive = no such curve, though single readings can be large; an effect the other way counts as inactive or inconclusive.

Tests used:
[1] = Cytometric Cell-Based qHTS for Inhibitors of the mTORC1 Signaling Pathway in MEF (Tsc2-/-, p53-/-) Cells (AID 2660);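 note: Tsc2 and p53 null MEFs carrying empty vector with compound for 24 h; percent of cells above a phospho-rpS6 to PI ratio cutoff in each well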
How it was run: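 Readout: Alexa-488 phospho-rpS6 (Ser235/236) intensity divided by PI intensity, thresholded against 7.5 nM rapamycin wells and reported as % positive cells. PI cell count served as the viability measure. Compound exposure was 24 hrs at 37 degree Celsius.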

[2] = High Content Imaging Cell-Based qHTS for Inhibitors of the mTORC1 Signaling Pathway in MEF (Tsc2-/-, p53-/-) Cells (AID 2666); conditions: at 38.3 µM (top of the series);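 note: percent of cells scored positive for phospho-rpS6 Ser235/236 immunostaining by imaging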
How it was run: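 Inhibition of rpS6 phosphorylation is measured by immunofluorescence imaging in empty-vector Tsc2-/-, p53-/- mouse embryonic fibroblasts after 24 hrs compound exposure at 37 degree Celsius. Results are reported as % positive cells per well.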

[3] = High Content Imaging Cell-Based qHTS for Inhibitors of the mTORC1 Signaling Pathway in MEF Cells (AID 2667);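 note: Tsc2-/- p53-/- MEFs stably re-expressing wild-type Tsc2 exposed 24 h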
How it was run: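 Fixed-cell imaging of phospho-S6 (Ser235/236, Alexa-488) after 24 hrs of compound treatment at 37 degree Celsius. Signal was normalized to Hoechst, and thresholds from the highest and lowest wells split cells into % active versus % non-active.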

[4] = target: Ubiquitin carboxyl-terminal hydrolase 2 (Homo sapiens) (UniProt O75604); experiment: qHTS Validation Assay for Inhibitors of Ubiquitin-specific Protease USP2a Using CHOP2 as the Reporter (AID 463106)
How it was run: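 Inhibition is expressed relative to NEM as the full-inhibition control, with concentration-response curves classed by fit quality, magnitude and activity. Enzyme (USP2 core, 10nM) meets 25nM Ub-CHOP2 after compound preincubation; readings are taken at 60min.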

[5] = target: Tumor susceptibility gene 101 protein (Homo sapiens) (UniProt Q99816); experiment: qHTS Validation Assay for Iinhibitors of HIV-1 Budding by Blocking the Interaction of PTAP/TSG101 (AID 485342; calls by dose curve)
How it was run: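 Binding of a FITC-tagged PTAP-motif peptide (50 nM) to the Tsg101 binding domain (10 uM) is monitored by fluorescence polarization. Compounds are pin-delivered before peptide addition, and incubation runs 20 min at room temperature.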

[6] = qHTS Validation Assay to Find Inhibitors of Chronic Active B-Cell Receptor Signaling (AID 485345; active = well fitted curve in the direction sought with a large enough effect in the main read-out, with a control signal flat, not every such curve was filed as active)
How it was run: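 TMD8 ABC-DLBCL cells with dox-inducible green luciferase–IκBα fusion and red native luciferase; compounds 46 uM–3 nM, 4 h at 37C with doxycycline in 0.5% FBS IMDM. Green/red ratio normalized to basal and 10 uM MG-132.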

[7] = target: Beta-2 adrenergic receptor (Homo sapiens) (UniProt P07550); experiment: qHTS validation assay of beta-arrestin-biased ligands of beta2-adrenergic receptor (AID 485366)
Sequence of Beta-2 adrenergic receptor (Homo sapiens) (P07550 whole entry, looked up): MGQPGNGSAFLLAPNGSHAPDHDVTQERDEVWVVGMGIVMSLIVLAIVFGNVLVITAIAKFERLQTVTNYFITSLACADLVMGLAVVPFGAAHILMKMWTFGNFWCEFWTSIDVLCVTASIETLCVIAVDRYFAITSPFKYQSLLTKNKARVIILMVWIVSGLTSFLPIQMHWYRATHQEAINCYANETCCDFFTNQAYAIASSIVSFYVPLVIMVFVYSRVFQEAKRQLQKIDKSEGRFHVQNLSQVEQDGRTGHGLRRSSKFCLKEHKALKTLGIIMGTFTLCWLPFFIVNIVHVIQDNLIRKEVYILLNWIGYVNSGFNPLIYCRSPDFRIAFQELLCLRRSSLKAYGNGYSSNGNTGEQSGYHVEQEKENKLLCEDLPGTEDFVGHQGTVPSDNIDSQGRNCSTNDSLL
How it was run: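 Agonist activity is measured as luciferase luminescence downstream of beta-arrestin recruitment to recombinant beta2-AR in Tango cells. Exposure lasts 18 hr at 37 degrees C, and curves are categorized by r2, response size and activity.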

[8] = target: Thioredoxin reductase 1, cytoplasmic (Rattus norvegicus) (UniProt O89049); experiment: qHTS Assay for Substrates of Mammalian Selenoprotein Thioredoxin Reductase 1 (TrxR1) (AID 488772);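 note: a drop in NADPH fluorescence below the no-compound background marks a TrxR1 substrate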
Sequence of Thioredoxin reductase 1, cytoplasmic (Rattus norvegicus) (O89049 whole entry, looked up): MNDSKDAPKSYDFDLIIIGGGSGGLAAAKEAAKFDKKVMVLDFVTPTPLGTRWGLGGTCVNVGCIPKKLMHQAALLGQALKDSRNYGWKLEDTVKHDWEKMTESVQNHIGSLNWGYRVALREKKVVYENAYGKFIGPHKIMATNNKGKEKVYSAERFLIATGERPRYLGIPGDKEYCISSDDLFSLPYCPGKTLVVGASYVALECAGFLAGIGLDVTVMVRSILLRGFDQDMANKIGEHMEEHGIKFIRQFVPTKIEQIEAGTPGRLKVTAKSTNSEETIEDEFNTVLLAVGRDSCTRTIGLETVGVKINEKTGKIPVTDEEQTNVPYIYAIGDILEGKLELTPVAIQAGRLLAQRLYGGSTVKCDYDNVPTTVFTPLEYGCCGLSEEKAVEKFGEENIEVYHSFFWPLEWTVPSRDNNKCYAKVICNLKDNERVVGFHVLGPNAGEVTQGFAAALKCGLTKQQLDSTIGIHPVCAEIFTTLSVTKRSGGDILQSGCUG
How it was run: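 In this dual-purpose format, potential substrates are identified from the first fluorescence read after selenite addition, not from the 8-minute delta. Rat enzyme is preincubated with NADPH and then with compound at ~22 deg C.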

[9] = target: Thioredoxin reductase 1, cytoplasmic (Rattus norvegicus) (UniProt O89049); experiment: qHTS Assay for Inhibitors of Mammalian Selenoprotein Thioredoxin Reductase 1 (TrxR1) (AID 488773); conditions: Potency: inhibition; note: potency is the fitted concentration of half-maximal effect; nearly all actives have a fitted effect of over 40% in size
How it was run: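 Inhibition is scored from the loss of NADPH fluorescence between first and last reads of an 8-min kinetic run. Selenite (400 uM) was the substrate, added after 15 min compound preincubation at room temperature.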

[10] = target: Flap endonuclease 1 (Homo sapiens) (UniProt P39748); experiment: qHTS Validation Assay for the Inhibitors of Human Flap endonuclease 1 (FEN1) (AID 488816); note: potency is the fitted concentration of half-maximal effect
How it was run: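 Steps: add FEN1 (10 nM reagent) or buffer only; pin compounds; hold 15 min at room temperature; start with substrate, 50 nM final; read at 0 and 15 min; correct, normalize and fit a four-parameter Hill curve.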

[11] = target: M-phase phosphoprotein 8 (Homo sapiens) (UniProt Q99549); experiment: qHTS Validation Assay for Inhibitors for MPP8 Chromodomain Interactions with Methylated Histone Tails (AID 488949); note: potency is the fitted concentration of half-maximal effect; nearly all actives have a fitted effect of over 55% in size
How it was run: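 50 nM MPP8 + 50 nM b-H3K9me3 peptide, PBS pH 7.4/0.01% Tween-20, 30 min RT; + cpd 30 min RT; + AlphaScreen donor/Ni-chelate acceptor beads 10 ug/mL final, 30 min dark; luminescence read.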

[12] = target: D(1A) dopamine receptor (Homo sapiens) (UniProt P21728); experiment: HTS Assay for Allosteric Agonists of the Human D1 Dopamine Receptor: Primary Screen for Agonists (AID 488981)
Sequence of D(1A) dopamine receptor (Homo sapiens) (P21728 whole entry, looked up): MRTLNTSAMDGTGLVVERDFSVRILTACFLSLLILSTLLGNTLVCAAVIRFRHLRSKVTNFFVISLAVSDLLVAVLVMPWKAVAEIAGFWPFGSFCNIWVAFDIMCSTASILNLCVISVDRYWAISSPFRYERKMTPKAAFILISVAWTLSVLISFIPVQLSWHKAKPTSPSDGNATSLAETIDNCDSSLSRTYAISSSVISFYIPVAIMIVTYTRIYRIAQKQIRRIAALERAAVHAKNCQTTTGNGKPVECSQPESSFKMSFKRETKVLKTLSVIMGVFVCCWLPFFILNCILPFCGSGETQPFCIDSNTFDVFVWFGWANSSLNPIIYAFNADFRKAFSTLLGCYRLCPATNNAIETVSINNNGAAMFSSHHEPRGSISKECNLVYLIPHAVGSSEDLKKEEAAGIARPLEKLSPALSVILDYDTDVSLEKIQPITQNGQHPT
How it was run: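 Tetracycline-induced HEK293 T-REx cells force-coupled to calcium signalling were incubated overnight at 30 C and dye-loaded at room temperature. Calcium flux over 180 s after compound addition flagged agonists; a further 180 s read after EC20 dopamine flagged potentiators.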

[13] = target: D(1A) dopamine receptor (Homo sapiens) (UniProt P21728); experiment: HTS Assay for Allosteric Agonists of the Human D1 Dopamine Receptor: Primary Screen for Antagonists (AID 488983);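 note: calcium flux response to an EC80 dopamine challenge measured with no-wash dye; nearly all actives have a fitted effect of over 65% in size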
How it was run: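 Calcium-flux read-out in inducible HEK293 T-REx cells expressing D1, dye-loaded 30–90 min at room temperature. Kinetic reads: 180 s after compound (agonist phase), then 180 s after an EC80 dopamine challenge.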

[14] = Validation screen for small molecules that induce genotoxicity in human embryonic kidney (HEK293T) cells expressing luciferase-tagged ELG1 (AID 493106)
How it was run: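 ELG1-luciferase reporter readout (ONE-Glo, 30 min, room temperature) after 16 hr compound treatment at 37 °C of HEK293T cells at 2,000 per well. Rising luminescence flags genotoxic stress.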

[15] = target: ATPase family AAA domain-containing protein 5 (Homo sapiens) (UniProt Q96QE3); experiment: Validation screen for small molecules that inhibit ELG1-dependent DNA repair in human embryonic kidney (HEK293T) cells expressing luciferase-tagged ELG1 (AID 493107);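 note: inhibitors lower the ELG1-luciferase luminescence signal; nearly all actives have a fitted effect of over 70% in size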
How it was run: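 Luciferase read-out, ONE-Glo, 30 min at room temperature, follows 16 h co-exposure at 37 C of compound and the DNA-damaging agent 5-fluorouridine. Cells: HEK293T with ELG1-luciferase fusion, 2,000 per well, DMSO as vehicle.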

[16] = target: phosphoglycerate mutase (Leishmania major) (UniProt Q4Q090); experiment: qHTS Validation Assay to Find Inhibitors of Phosphoglycerate Mutase (AID 504548)
Sequence of phosphoglycerate mutase (Leishmania major) (Q4Q090 1-553): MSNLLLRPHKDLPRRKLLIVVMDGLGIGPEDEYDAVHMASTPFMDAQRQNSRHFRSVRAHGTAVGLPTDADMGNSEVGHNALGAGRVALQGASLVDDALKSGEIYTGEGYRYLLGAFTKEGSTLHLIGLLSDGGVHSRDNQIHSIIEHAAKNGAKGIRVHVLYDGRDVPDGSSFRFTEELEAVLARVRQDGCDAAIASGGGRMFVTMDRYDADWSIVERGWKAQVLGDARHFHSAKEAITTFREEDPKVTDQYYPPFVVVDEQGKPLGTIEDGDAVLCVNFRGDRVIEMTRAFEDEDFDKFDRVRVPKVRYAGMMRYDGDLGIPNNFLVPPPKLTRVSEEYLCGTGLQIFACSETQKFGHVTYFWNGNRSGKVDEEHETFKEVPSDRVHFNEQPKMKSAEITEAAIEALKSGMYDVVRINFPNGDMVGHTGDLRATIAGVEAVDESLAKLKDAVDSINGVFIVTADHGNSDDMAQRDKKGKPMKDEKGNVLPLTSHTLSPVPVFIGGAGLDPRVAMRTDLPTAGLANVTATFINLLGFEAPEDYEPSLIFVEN
How it was run: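 Lm PGAM 1.25nM final; 100 mM TEA pH 7.6, 5 mM MgCl2, 0.01% Tween-20; 45 min RT; Kinase-GloPlus, 10 min; end-point luminescence. Enzyme-free wells as negative controls.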

[17] = target: Ubiquitin carboxyl-terminal hydrolase 1 (Homo sapiens) (UniProt O94782); experiment: Inhibitors of USP1/UAF1: Pilot qHTS (AID 504865);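 note: rhodamine fluorescence freed from ubiquitin-rhodamine substrate followed over time; top concentration of the series differs between compounds; nearly all actives have a fitted effect of over 35% in size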
How it was run: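 In 50mM HEPES pH 7.8 containing 0.5mM EDTA, 1mM TCEP, 0.1 mg/ml BSA and 0.01% Tween-20, 1nM USP1/UAF1 is exposed to compound for 15 min, then Ub-Rho (150nM final) is added and fluorescence is read over time.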

[18] = NS1 protein of Zika virus - qHTS assay to identify small molecule inhibitors in human HEK 293 cells (AID 1347053); note: nearly all actives have a fitted effect of over 55% in size
How it was run: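 In this cell-based screen, HEK 293 cultures received compound for one hour before Zika MR766 at MOI = 0.5. NS1 was quantified 24 hours later by TR-FRET, normalized to virus-free wells and infected wells.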

[19] = target: T1, Tyrosine-protein phosphatase non-receptor type substrate 1 (Homo sapiens) + Leukocyte surface antigen CD47 (Homo sapiens) (UniProt P78324+Q08722); experiment: CD47-SIRPalpha protein protein interaction - HTRF assay qHTS validation (AID 1347058; active = well fitted curve in the direction sought with a large enough effect in the signal ratio, not every such curve was filed as active; the % refers to the signal ratio)
T1 sequence (P78324 whole entry, looked up, the tested form may be a part): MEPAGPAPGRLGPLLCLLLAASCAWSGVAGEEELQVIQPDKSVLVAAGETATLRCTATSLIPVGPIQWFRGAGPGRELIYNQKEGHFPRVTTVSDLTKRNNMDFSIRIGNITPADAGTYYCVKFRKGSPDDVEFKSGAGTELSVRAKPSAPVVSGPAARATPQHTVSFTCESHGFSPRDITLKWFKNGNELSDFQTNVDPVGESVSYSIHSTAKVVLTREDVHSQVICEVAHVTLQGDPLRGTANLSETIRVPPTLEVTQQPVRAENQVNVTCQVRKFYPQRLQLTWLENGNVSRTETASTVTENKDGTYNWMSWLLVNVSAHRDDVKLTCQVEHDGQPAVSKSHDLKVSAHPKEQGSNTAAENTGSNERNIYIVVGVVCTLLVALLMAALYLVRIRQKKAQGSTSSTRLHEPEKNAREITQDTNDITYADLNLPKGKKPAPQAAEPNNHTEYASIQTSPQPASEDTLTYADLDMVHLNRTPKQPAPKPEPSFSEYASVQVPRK
T1 sequence (Q08722 whole entry, looked up, the tested form may be a part): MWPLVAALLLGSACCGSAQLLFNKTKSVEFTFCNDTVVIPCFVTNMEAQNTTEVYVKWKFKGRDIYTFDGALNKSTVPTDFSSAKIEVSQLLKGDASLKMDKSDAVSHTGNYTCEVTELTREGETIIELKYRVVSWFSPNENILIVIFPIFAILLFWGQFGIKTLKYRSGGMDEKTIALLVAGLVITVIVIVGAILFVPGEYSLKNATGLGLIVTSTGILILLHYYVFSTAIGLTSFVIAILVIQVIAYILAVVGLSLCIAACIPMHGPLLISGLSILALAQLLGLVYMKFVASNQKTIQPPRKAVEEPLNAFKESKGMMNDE
How it was run: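 Soluble extracellular domains (6His-CD47, Avi-tag-biotinylated SIRPalpha) in PBS pH 7.4 with 0.05% IGEPAL CA-630. Compounds were preincubated 30 min at RT with CD47 and anti-His-Eu, then SIRPalpha and SAV-XL665 were added. TR-FRET 665/615 ratio.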

[20] = target: T1, Tyrosine-protein phosphatase non-receptor type substrate 1 (Homo sapiens) + Leukocyte surface antigen CD47 (Homo sapiens); experiment: CD47-SIRPalpha protein protein interaction - Alpha assay qHTS validation (AID 1347059);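 note: bead proximity luminescence from CD47 binding SIRPalpha after compound preincubation with SIRPalpha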
How it was run: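 In PBS (pH 7.4) with 0.05% IGEPAL CA-630, compound is preincubated with biotin-Avi-SIRPalpha ectodomain before His-CD47 ectodomain and affinity beads are added. Light-protected room-temperature incubations; AlphaScreen readout.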

[21] = target: N-terminal Xaa-Pro-Lys N-methyltransferase 1 (Homo sapiens) (UniProt Q9BV86); experiment: qHTS Assay for Inhibitors of N-terminal methyltransferase 1 (NTMT1): LOPAC validation of the NTMT1 SAHH-coupled ThioGlo3 Assay (AID 1347143);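 note: SAH from peptide methylation measured as thiol fluorescence via SAHH coupling and ThioGlo3; potency is the fitted concentration of half-maximal effect; nearly all actives have a fitted effect of over 70% in size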
How it was run: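 In this qHTS pilot against the LOPAC set, 125nM NTMT1 met compounds tested at multiple concentrations, and fluorescence was normalized to background.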

[22] = tested on: Zika virus NS2B-NS3 protease (unlinked); experiment: Optimization of GU AMC qHTS for Zika virus inhibitors: Unlinked NS2B-NS3 protease assay (AID 1347151); note: nearly all actives have a fitted effect of over 80% in size
How it was run: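 Unlinked protease (25 nM final); buffer 10 mM Tris-HCl pH 8.0 + 0.01% Tween 20; AMC substrate; 15 min RT, dark; Δfluorescence normalized to no-inhibitor/no-enzyme controls; 4-parameter Hill fit.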

[23] = qHTS to identify inhibitors of the type 1 interferon - major histocompatibility complex class I in skeletal muscle: primary screen against the NCATS LOPAC collection (AID 1347405);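 note: lytic HiBiT luminescence reporting HLA-B protein level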
How it was run: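 After 24 h at 37 C with compounds (7-point, 1:4.3 dilutions, 46 uM top final) plus 4 ng/ml IFN-beta, luminescence from lytic HiBiT detection was measured. HLA-B*08:01 in C25cl48 myoblasts carried an endogenous C-terminal HiBiT tag; medium lacked dexamethasone.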

[24] = qHTS for inhibitors of adenylyl cyclases using a fission yeast platform: a pilot screen against the NCATS LOPAC library (AID 1347410)
How it was run: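 Fission yeast qHTS: CHP2027 cells (AC9-GNAS-PDE4D2, fbp1-GFP), 5x10^6 cells/mL working density, EMM + His/Lys/Ura; LOPAC at up to 57 µM final; 18 h dark, 30C; GFP by laser cytometry. DPI positive control, DMSO vehicle.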

[25] = target: Calcium and integrin-binding protein 1 (Homo sapiens) (UniProt Q99828); experiment: Validation qHTS for Identification of Calcium Integrin Binding protein 1 (CIB1) Competitor (AID 1508618)
Sequence of Calcium and integrin-binding protein 1 (Homo sapiens) (Q99828 whole entry, looked up): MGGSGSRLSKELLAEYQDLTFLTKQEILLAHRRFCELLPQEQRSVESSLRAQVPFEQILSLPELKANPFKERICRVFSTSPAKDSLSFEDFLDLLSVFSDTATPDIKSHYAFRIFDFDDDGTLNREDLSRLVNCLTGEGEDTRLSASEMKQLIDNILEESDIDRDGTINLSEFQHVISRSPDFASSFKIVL
How it was run: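 CIB1-GST (1 uM final) in 5 mM HEPES pH 7.4, 125 mM NaCl, 5 mM CaCl2, 0.01% Tween20 was preincubated 15 min at room temperature with compound (up to 114 uM), then FITC-alphaIIb peptide (100 nM) added for 15 min; fluorescence polarization read.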

[26] = target: Metallo-beta-lactamase type 2 (Klebsiella pneumoniae) (UniProt C7C422); experiment: qHTS to identify inhibitors of the New Delhi Metallo-beta-lactamase (NDM): assay validation screen against the NCATS LOPAC Collection (AID 1794843); note: potency is the fitted concentration of half-maximal effect
How it was run: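 NDM-1 at 2 nM final in 50 mM HEPES pH 7.0 with 1 uM ZnSO4 and 0.01% Tween20 was preincubated with library compounds in DMSO. Nitrocefin (50 uM stock) was then added, and absorbance at 485 nm was read at the kinetic plateau.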

[27] = target: Glutathione peroxidase 1 (Homo sapiens) (UniProt P07203); experiment: Primary qHTS Assay for Inhibitors of Recombinant Selenoprotein Glutathione Peroxidase 1 (GPX1) (AID 1845191); note: nearly all actives have a fitted effect of over 65% in size
How it was run: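 GPX1 10 nM, GR 100 nM, GSH 1 mM, NADPH 0.5 mM, CHP 0.5 mM (final). 30-min cpd preincubation, RT. Ex340/Em450 read t=0, t=15 min.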

[28] = target: Phospholipid hydroperoxide glutathione peroxidase GPX4 (Homo sapiens) (UniProt P36969); experiment: Primary qHTS Assay for Inhibitors of Recombinant Selenoprotein Glutathione Peroxidase 4 (GPX4) (AID 1845192); conditions: outcome: dose series up to 50 µM unless noted; note: nearly all actives have a fitted effect of over 65% in size
Sequence of Phospholipid hydroperoxide glutathione peroxidase GPX4 (Homo sapiens) (P36969 whole entry, looked up): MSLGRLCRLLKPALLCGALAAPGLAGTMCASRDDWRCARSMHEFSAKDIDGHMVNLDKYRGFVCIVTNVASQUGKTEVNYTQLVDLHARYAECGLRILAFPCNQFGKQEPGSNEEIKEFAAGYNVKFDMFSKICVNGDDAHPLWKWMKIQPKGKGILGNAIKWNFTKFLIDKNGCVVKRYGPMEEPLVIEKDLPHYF
How it was run: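 qHTS, GR-coupled: GPX4 200 nM + cpd 30 min RT → GSH 1 mM, NADPH 0.5 mM, GR 100 nM → CHP 0.5 mM start; fluor 340/450 at t0 and t15 min; no-enzyme wells as control.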

Furin (Homo sapiens) = Furin (Homo sapiens) (UniProt P09958); experiment: Furin counterscreen qHTS for Zika virus inhibitors (AID 1347149);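 note: purified recombinant full-length human furin enzyme at 5 nM; fluorescence gain from furin cutting a BOC-RVRR-AMC peptide substrate over 15 min; top concentration of the series differs between compounds; nearly all actives have a fitted effect of over 70% in size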
Sequence of Furin (Homo sapiens) (P09958 whole entry, looked up): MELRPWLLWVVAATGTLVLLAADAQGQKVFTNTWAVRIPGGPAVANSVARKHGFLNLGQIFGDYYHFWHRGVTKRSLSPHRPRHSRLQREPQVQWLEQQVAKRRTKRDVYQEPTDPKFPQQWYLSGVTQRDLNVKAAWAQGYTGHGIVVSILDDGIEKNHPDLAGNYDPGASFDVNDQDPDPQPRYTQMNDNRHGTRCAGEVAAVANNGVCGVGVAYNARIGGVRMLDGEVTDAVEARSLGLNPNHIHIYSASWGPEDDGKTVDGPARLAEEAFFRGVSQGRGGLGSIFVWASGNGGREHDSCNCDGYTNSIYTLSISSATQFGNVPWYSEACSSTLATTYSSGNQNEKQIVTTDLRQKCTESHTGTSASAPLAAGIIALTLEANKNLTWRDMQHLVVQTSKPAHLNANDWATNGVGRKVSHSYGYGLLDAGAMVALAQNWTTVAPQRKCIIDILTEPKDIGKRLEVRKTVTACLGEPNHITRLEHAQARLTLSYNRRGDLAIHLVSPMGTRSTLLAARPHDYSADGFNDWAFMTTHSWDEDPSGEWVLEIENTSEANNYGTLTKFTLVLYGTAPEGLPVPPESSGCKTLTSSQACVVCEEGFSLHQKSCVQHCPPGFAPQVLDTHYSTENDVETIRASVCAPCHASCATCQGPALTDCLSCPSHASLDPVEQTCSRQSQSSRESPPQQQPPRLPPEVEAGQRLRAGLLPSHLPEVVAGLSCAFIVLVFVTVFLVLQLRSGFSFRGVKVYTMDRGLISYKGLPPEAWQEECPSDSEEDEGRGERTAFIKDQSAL
How it was run: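 Counterscreen measures cleavage of 2 microM BOC-RVRR-AMC, below its ~15 microM Km, by 5 nM full-length human furin at pH 7.0 after a 15-min compound preincubation. Inhibition derives from the 15-min fluorescence increase at 37C.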

[29] = qHTS for Inhibitors of Plasmodium falciparum (CP250) proliferation (AID 504320)
How it was run: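 Parasite growth measured as SYBR Green DNA fluorescence (ex 485, em 535 nm) after overnight lysis following 72 h culture at 37 °C, 0.3% parasitemia, 2.5% hematocrit. Values normalized against DMSO and 0.29 uM artemisinin controls, with plate-stack correction.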

[30] = target: Atrial natriuretic peptide receptor 1 (Homo sapiens) (UniProt P16066); experiment: Natriuretic polypeptide receptor (hNpr1) antagonism - Pilot CMLD screen (AID 1347052; calls by dose curve;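 note: HEK293 cells with hNpr1 stimulated by hNppA peptide at 0.1 nM; cGMP level read as GloSensor luciferase luminescence after agonist stimulation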)
Sequence of Atrial natriuretic peptide receptor 1 (Homo sapiens) (P16066 whole entry, looked up): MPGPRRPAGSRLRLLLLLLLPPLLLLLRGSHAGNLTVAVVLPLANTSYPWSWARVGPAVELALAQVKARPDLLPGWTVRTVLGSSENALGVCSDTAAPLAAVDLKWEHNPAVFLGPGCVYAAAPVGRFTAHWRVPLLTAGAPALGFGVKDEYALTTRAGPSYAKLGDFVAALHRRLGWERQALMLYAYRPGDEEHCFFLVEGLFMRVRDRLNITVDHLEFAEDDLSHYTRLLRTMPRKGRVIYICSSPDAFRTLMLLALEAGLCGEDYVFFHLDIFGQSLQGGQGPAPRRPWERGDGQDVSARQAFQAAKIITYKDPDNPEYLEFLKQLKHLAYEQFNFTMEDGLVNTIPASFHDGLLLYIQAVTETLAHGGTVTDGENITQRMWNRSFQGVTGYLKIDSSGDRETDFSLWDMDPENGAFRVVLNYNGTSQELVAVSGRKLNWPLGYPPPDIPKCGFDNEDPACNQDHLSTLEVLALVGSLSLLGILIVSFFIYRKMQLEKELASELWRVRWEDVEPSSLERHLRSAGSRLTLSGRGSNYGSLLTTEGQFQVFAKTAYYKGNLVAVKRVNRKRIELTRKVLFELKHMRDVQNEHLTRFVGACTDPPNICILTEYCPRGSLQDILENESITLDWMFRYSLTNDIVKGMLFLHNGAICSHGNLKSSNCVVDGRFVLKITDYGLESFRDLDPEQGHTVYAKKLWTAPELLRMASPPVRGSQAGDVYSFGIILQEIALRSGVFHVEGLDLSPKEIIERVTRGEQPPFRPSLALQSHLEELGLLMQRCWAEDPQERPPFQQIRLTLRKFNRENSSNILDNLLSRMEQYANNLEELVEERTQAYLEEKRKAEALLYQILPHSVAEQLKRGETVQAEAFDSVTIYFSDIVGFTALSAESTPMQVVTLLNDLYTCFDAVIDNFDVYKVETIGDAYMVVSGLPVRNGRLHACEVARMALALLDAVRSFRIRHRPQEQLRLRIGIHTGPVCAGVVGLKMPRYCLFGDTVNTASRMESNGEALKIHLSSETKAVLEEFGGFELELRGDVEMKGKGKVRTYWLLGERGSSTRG

Measured: Potency

N.N.O=C(O)C1(C(=O)O)CCC1.[Pt+2]
active: [9] 0.267 µM | [10] 29.9 µM | [11] 3.77 µM | [21] 12.6 µM | [26] 3.98 µM
not listed: Furin (Homo sapiens) | [29] | [30]
inactive: all other assays above

Cc1ccc(-c2nnc(Nc3ccc(O)cc3)c3ccccc23)cc1S(=O)(=O)NC(C)(C)CO
inactive: Furin (Homo sapiens)

CC1=C[C@@H](COCc2ccccc2)O[C@@]2(C1)C(=O)N(Cc1ccccc1C(F)(F)F)c1ccccc12
inactive: [29] | [30]

COc1cc2c(cc1OC)[C@@H]1O[C@](CCCCN3C(=O)c4ccccc4C3=O)(C2)Oc2c1c(=O)oc1ccc(F)cc21
inactive: [29] | [30]

N#Cc1ccc2c(c1)C[C@]1(CCCCN3C(=O)c4ccccc4C3=O)OC3=C(C(=O)OC4(CCCCC4)C3)[C@H]2O1
inactive: [29] | [30]
